40 compounds from the supplement of paper PMC6288085 can be followed below.

Structures are written as SMILES. Structures can show the parent of a compound that is named as a salt. ± gives the uncertainty stated by the source.

This assay has as its system Caenorhabditis elegans N2. The assay is described as follows: food intake (mean delta OD600 / animal over 72 h) with 50 uM loxapine co-treatment (OD600 units per animal); higher = more food eaten (less suppression of loxapine-induced hyperphagia). To be noted: first compound 33 µM, loxapine concentration 50 µM. The procedure: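 C. elegans N2 adults (FUDR-sterilised, day 1) in 96-well plates fed gamma-irradiated bacteria. Each library drug (MedChemExpress FDA-approved library) at 33 uM was combined with loxapine at 50 uM. Food intake was measured as bacterial clearance: the change in OD600 from day 1 to 72 h, normalised per animal (mean over 14-21 wells of about 10-12 worms). Drugs flagged for bacterial lysis or sickness were excluded by the authors.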
For `CC(C)[C@H](N)C(=O)OCCOCn1cnc2c(=O)nc(N)[nH]c21` [valacyclovir (hydrochloride)] + CN1CCN(C2=Nc3ccccc3Oc3ccc(Cl)cc32)CC1 [loxapine], the food intake is 0.0213 ± 0.0096.

With `NC12CC3CC(CC(C3)C1)C2` [amantadine (hydrochloride)] + CN1CCN(C2=Nc3ccccc3Oc3ccc(Cl)cc32)CC1 [loxapine], the food intake was determined as 0.0253 ± 0.003.

For the compound `CN(CCOc1ccc(CC2SC(=O)NC2=O)cc1)c1ccccn1` (stereo not given) [rosiglitazone (maleate)] + CN1CCN(C2=Nc3ccccc3Oc3ccc(Cl)cc32)CC1 [loxapine], the food intake stood at 0.0207 ± 0.002. To `CC(=O)NC(Cc1ccccc1)C(=O)O` (racemic) [N-acetyl DL-phenylalanine] + CN1CCN(C2=Nc3ccccc3Oc3ccc(Cl)cc32)CC1 [loxapine] belongs 0.0223 ± 0.0049; to `CCOc1ccc(NC(C)=O)cc1` [phenacetin] + CN1CCN(C2=Nc3ccccc3Oc3ccc(Cl)cc32)CC1 [loxapine], 0.0226 ± 0.0036. The result for `C[C@H]1c2cccc(O)c2C(=O)C2=C(O)[C@]3(O)C(=O)C(C(N)=O)=C(O)[C@@H](N(C)C)[C@@H]3[C@@H](O)[C@@H]21` [doxycycline] + CN1CCN(C2=Nc3ccccc3Oc3ccc(Cl)cc32)CC1 [loxapine] reads 0.0161 ± 0.0037; that for `CC(C)C(=O)c1c(C(C)C)nn2ccccc12` [ibudilast] + CN1CCN(C2=Nc3ccccc3Oc3ccc(Cl)cc32)CC1 [loxapine], 0.0243 ± 0.0046; that for `C=CC[N+]1([C@H]2C[C@H]3[C@@H]4CC[C@H]5C[C@H](O)[C@@H](N6CCOCC6)C[C@]5(C)[C@H]4CC[C@]3(C)[C@H]2OC(C)=O)CCCC1` [rocuronium (bromide)] + CN1CCN(C2=Nc3ccccc3Oc3ccc(Cl)cc32)CC1 [loxapine], 0.0231 ± 0.0029.

`CC[C@@H](CO)NCCN[C@@H](CC)CO` [ethambutol (dihydrochloride)] + CN1CCN(C2=Nc3ccccc3Oc3ccc(Cl)cc32)CC1 [loxapine]: the food intake amounted to 0.024 ± 0.0019. For `S=c1nc[nH]c2nc[nH]c12` [6-Mercaptopurine] + CN1CCN(C2=Nc3ccccc3Oc3ccc(Cl)cc32)CC1 [loxapine], the food intake was 0.0218 ± 0.0028.

On to `CC(=O)CCCCn1c(=O)c2c(ncn2C)n(C)c1=O` [pentoxifylline] + CN1CCN(C2=Nc3ccccc3Oc3ccc(Cl)cc32)CC1 [loxapine], for which the food intake was 0.0226 ± 0.002. To `CCc1nc(N)nc(N)c1-c1ccc(Cl)cc1` [pyrimethamine] + CN1CCN(C2=Nc3ccccc3Oc3ccc(Cl)cc32)CC1 [loxapine] belongs 0.0221 ± 0.003; to `c1ccc(C2CN3CCSC3=N2)cc1` (stereo not given) [tetramisole (hydrochloride)] + CN1CCN(C2=Nc3ccccc3Oc3ccc(Cl)cc32)CC1 [loxapine], 0.0209 ± 0.0029. Turning to `CC[C@H]1OC(=O)C[C@@H](O)[C@H](C)[C@@H](O[C@@H]2O[C@H](C)[C@@H](O[C@H]3C[C@@](C)(O)[C@@H](O)[C@H](C)O3)[C@H](N(C)C)[C@H]2O)[C@@H](CC=O)C[C@@H](C)C(=O)/C=C/C(C)=C/[C@@H]1CO[C@@H]1O[C@H](C)[C@@H](O)[C@@H](OC)[C@H]1OC` [Tylosin] + CN1CCN(C2=Nc3ccccc3Oc3ccc(Cl)cc32)CC1 [loxapine], the food intake was found to be 0.0219 ± 0.0051. For `COc1ccc(CNc2nc(N3CCC[C@H]3CO)ncc2C(=O)NCc2ncccn2)cc1Cl` [avanafil] + CN1CCN(C2=Nc3ccccc3Oc3ccc(Cl)cc32)CC1 [loxapine], the food intake is 0.023 ± 0.0037.

With `Nc1nccs1` [aminothiazole] + CN1CCN(C2=Nc3ccccc3Oc3ccc(Cl)cc32)CC1 [loxapine], the food intake came out at 0.0243 ± 0.0035. The result for `CN(C)c1cc(NC(=O)CNC(C)(C)C)c(O)c2c1C[C@H]1C[C@H]3[C@H](N(C)C)C(O)=C(C(N)=O)C(=O)[C@@]3(O)C(O)=C1C2=O` [tigecycline] + CN1CCN(C2=Nc3ccccc3Oc3ccc(Cl)cc32)CC1 [loxapine] reads 0.0234 ± 0.0019. The result for `CC(C(=O)O)c1ccc2c(c1)CC(=O)c1ccccc1S2` (stereo not given) [zaltoprofen] + CN1CCN(C2=Nc3ccccc3Oc3ccc(Cl)cc32)CC1 [loxapine] reads 0.0216 ± 0.0032. The result for `CCCc1nn(C)c2c(=O)[nH]c(-c3cc(S(=O)(=O)N4CCN(C)CC4)ccc3OCC)nc12` [sildenafil (citrate)] + CN1CCN(C2=Nc3ccccc3Oc3ccc(Cl)cc32)CC1 [loxapine] reads 0.024 ± 0.0028; that for `CC(C)NCC(O)COc1ccc(CCOCC2CC2)cc1` (stereo not given) [betaxolol (hydrochloride)] + CN1CCN(C2=Nc3ccccc3Oc3ccc(Cl)cc32)CC1 [loxapine], 0.025 ± 0.003; that for `CC(C)Cc1ccc(C(C)C(=O)O)cc1` (stereo not given) [ibuprofen] + CN1CCN(C2=Nc3ccccc3Oc3ccc(Cl)cc32)CC1 [loxapine], 0.0222 ± 0.0021. Take `COc1ccc(CCN(C)CCCN2CCc3cc(OC)c(OC)cc3CC2=O)cc1OC` [zatebradine] + CN1CCN(C2=Nc3ccccc3Oc3ccc(Cl)cc32)CC1 [loxapine]: the food intake stood at 0.0232 ± 0.0027. As to `CC(=O)OCC(CCn1cnc2cnc(N)nc21)COC(C)=O` [famciclovir] + CN1CCN(C2=Nc3ccccc3Oc3ccc(Cl)cc32)CC1 [loxapine], the food intake was found to be 0.0236 ± 0.0029.

For `NNC(=O)c1ccncc1` [isoniazid] + CN1CCN(C2=Nc3ccccc3Oc3ccc(Cl)cc32)CC1 [loxapine], the food intake is 0.0217 ± 0.0032. As for `Nc1ccn([C@@H]2CS[C@H](CO)O2)c(=O)n1` [lamivudine] + CN1CCN(C2=Nc3ccccc3Oc3ccc(Cl)cc32)CC1 [loxapine], the food intake amounted to 0.0212 ± 0.003. To `CC(C)(C)C(=O)OCOC(=O)[C@@H]1N2C(=O)[C@@H](/N=C/N3CCCCCC3)[C@H]2SC1(C)C` [pivmecillinam (hydrochloride)] + CN1CCN(C2=Nc3ccccc3Oc3ccc(Cl)cc32)CC1 [loxapine] belongs 0.0244 ± 0.0027. To `CN(CCOc1ccc(CC2SC(=O)NC2=O)cc1)c1ccccn1` (stereo not given) [rosiglitazone] + CN1CCN(C2=Nc3ccccc3Oc3ccc(Cl)cc32)CC1 [loxapine] belongs 0.0226 ± 0.0041. With `CCOCC(O)COc1ccc(NC(=O)CC[S+](C)C)cc1` (stereo not given) [Suplatast (tosilate)] + CN1CCN(C2=Nc3ccccc3Oc3ccc(Cl)cc32)CC1 [loxapine], the food intake was 0.0232 ± 0.0036. The result for `O=c1[nH]c(=O)n([C@H]2C[C@H](O)[C@@H](CO)O2)cc1I` [idoxuridine] + CN1CCN(C2=Nc3ccccc3Oc3ccc(Cl)cc32)CC1 [loxapine] reads 0.0176 ± 0.0026. The result for `C[C@@H]1CCN(C(=O)CC#N)C[C@@H]1N(C)c1ncnc2[nH]ccc12` [tofacitinib (citrate)] + CN1CCN(C2=Nc3ccccc3Oc3ccc(Cl)cc32)CC1 [loxapine] reads 0.0227 ± 0.0047; that for `CN(C)CCC=C1c2ccccc2C=Cc2ccccc21` [cyclobenzaprine (hydrochloride)] + CN1CCN(C2=Nc3ccccc3Oc3ccc(Cl)cc32)CC1 [loxapine], 0.0221 ± 0.0063. As to `CO/N=C1\CN(c2nc3c(cc2F)c(=O)c(C(=O)O)cn3C2CC2)CC1CN` (stereo not given) [gemifloxacin (mesylate)] + CN1CCN(C2=Nc3ccccc3Oc3ccc(Cl)cc32)CC1 [loxapine], the food intake came out at 0.023 ± 0.0032.

As for `COc1ccc(C(=O)NCc2ccc(OCCN(C)C)cc2)cc1OC` [itopride (hydrochloride)] + CN1CCN(C2=Nc3ccccc3Oc3ccc(Cl)cc32)CC1 [loxapine], the food intake amounted to 0.0294 ± 0.033. In the case of `O=C1NC(=O)C(c2ccccc2)(c2ccccc2)N1` [phenytoin] + CN1CCN(C2=Nc3ccccc3Oc3ccc(Cl)cc32)CC1 [loxapine], the food intake came out at 0.0218 ± 0.0037.

Consider `Cc1ncc([N+](=O)[O-])n1CC(C)O` (stereo not given) [secnidazole] + CN1CCN(C2=Nc3ccccc3Oc3ccc(Cl)cc32)CC1 [loxapine], for which the food intake amounted to 0.0205 ± 0.0035. The result for `CO/N=C(\C(=O)N[C@@H]1C(=O)N2C(C(=O)O)=C(CSc3nc(=O)c(O)nn3C)CS[C@H]12)c1csc(N)n1` [ceftriaxone (sodium salt)] + CN1CCN(C2=Nc3ccccc3Oc3ccc(Cl)cc32)CC1 [loxapine] reads 0.0251 ± 0.0082. The result for `COc1cc(O)c(C(=O)c2ccccc2)cc1S(=O)(=O)O` [sulisobenzone] + CN1CCN(C2=Nc3ccccc3Oc3ccc(Cl)cc32)CC1 [loxapine] reads 0.0234 ± 0.0024; that for `CCN(CC)C(=O)c1cccc(C)c1` + CN1CCN(C2=Nc3ccccc3Oc3ccc(Cl)cc32)CC1 [loxapine], 0.023 ± 0.0029; that for `O=c1[nH]c(=O)n([C@H]2C[C@H](O)[C@@H](CO)O2)cc1C(F)(F)F` [trifluorothymidine] + CN1CCN(C2=Nc3ccccc3Oc3ccc(Cl)cc32)CC1 [loxapine], 0.0216 ± 0.0028. To `Cc1ccnc(NS(=O)(=O)c2ccc(N)cc2)n1` [sulfamerazine] + CN1CCN(C2=Nc3ccccc3Oc3ccc(Cl)cc32)CC1 [loxapine] belongs 0.0224 ± 0.0031.
